Shown are actives, neighbours in structure and some others; about 2.8% of the full set was active somewhere.
MITF TRPM1 inh: MITF TRPM1 promoter inhibition in SK-MEL-5 cells; SK-MEL-5 TRPM1 promoter luciferase, 24 h; inhibition, % at 12.5 µM; 0.83% of 330,000 active; AID 488899;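 active = mean inhibition across replicates of 60% or more, whatever share of single replicates reaches that level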
HIF-2a block: inhibitors of HIF-2a; 786-0 RCC cells HIF-2a reporter, luciferase luminescence, overnight; inhibition, % at 18.8 µM; 0.72% of 360,000 active; AID 624352;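 active = inhibition of the luminescence signal of 40% or more relative to plate controls, in a single-dose primary screen at 18.75 µM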
B2AR ag: agonists of human beta-2 adrenergic receptor inducing internalization. P07550. Am2.2-beta2AR cells, FAP receptor internalization, flow cytometry. response, % (concentration not given with the values). 0.43% of 340,000 active. AID 504454;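 active = response above a set limit, near 3 SD of response in nonfluorescent compounds, cut at about 42% in these data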
Target sequence (P07550 whole entry, looked up): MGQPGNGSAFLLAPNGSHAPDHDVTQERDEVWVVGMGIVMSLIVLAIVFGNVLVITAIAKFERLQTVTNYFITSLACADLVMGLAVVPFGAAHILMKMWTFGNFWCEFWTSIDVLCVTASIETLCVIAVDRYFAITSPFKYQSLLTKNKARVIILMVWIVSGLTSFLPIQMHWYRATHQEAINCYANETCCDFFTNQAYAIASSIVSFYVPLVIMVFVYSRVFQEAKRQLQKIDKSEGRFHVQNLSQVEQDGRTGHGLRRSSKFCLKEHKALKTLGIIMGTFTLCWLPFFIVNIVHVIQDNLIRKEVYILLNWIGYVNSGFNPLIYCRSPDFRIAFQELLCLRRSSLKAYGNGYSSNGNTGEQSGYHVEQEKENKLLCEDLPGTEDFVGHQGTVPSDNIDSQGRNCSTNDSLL
Peg3 promoter: Peg3 promoter activity inhibition | HeLa PEG-Prom luciferase reporter, luminescence, overnight | inhibition, % at 20 µM | 1.7% of 360,000 active | AID 588405;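 active = inhibition of at least 50% at 20 µM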
KKLEB tox: CF airway cell cytotoxicity counter-screen. KKLEB CF airway cells viability, ATPlite luminescence, overnight; hits give low values; cells stimulated with P. aeruginosa culture filtrate. activity change (cytotoxicity), % at 5 µM. 0.36% of 360,000 active. AID 602141;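 active = corrected activity change at or below -50% at 5 µM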
CF NFkB block: inhibitors of cystic fibrosis induced NF-kB; KKLEB NF-kB-GFP reporter, PAF-induced, GFP fluorescence overnight; inhibition, % at 5 µM; 0.86% of 360,000 active;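 active = at least 50% inhibition at 5 µM, scaled per plate between neutral and stimulator controls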;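 also: PAF is a Pseudomonas aeruginosa culture filtrate used as stimulus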
Hits are given with their value; i = inactive; nt = not tested or not shown.

SMILES	MITF TRPM1 inh	HIF-2a block	B2AR ag	Peg3 promoter	KKLEB tox	CF NFkB block
COc1ccc([C@H]2CC(=O)C[C@@H](CCn3cc(-c4nccn4C)nn3)O2)cc1	nt	i	nt	nt	nt	nt
O=C(COC(=O)c1cc(S(=O)(=O)N2CCOCC2)ccc1F)c1ccc[nH]1	i	i	i	i	i	i
CNC(CC(=O)c1ccc([N+](=O)[O-])cc1)C(Cl)(Cl)Cl (stereo unspecified)	90	93	91	101	i	i
CCC(=O)Nc1ccc(C(=O)CN2C(=O)NC3(CCCCCC3)C2=O)cc1	i	i	i	i	i	i
O=S1(=O)CC(N2CCN(CC3CC3)CC2)CN1Cc1cn(Cc2ccccc2C(F)(F)F)nn1 (stereo unspecified)	nt	i	nt	i	i	i
COc1ccc(-c2cc(-c3ccc(C)cc3)nc(SCc3nnc(-c4ccccc4)o3)c2C#N)cc1OC	i	i	i	i	-70	i
NC1=NC[C@@H](Cc2ccc(O)cc2)N1CCc1cc(C(F)(F)F)cc(C(F)(F)F)c1	i	i	i	i	i	i
CCCN(CCC)Cc1c(C(=O)N/N=C/C(C)=C\c2ccco2)nnn1-c1nonc1N	68.6	i	i	i	i	i
FC(F)(F)c1cnc(NNC(=S)Nc2ccccc2Cl)c(Cl)c1	i	i	i	i	i	i
CCN(CC)CCNc1ccc(CO)c2oc3ccccc3c(=O)c12	nt	40	nt	i	i	i
O=C1c2cccc(OCC(=O)N3CCCc4ccccc43)c2CCN1Cc1ccccc1	i	i	i	i	i	i
CCCc1cnc(Nc2nc(C(N)Cc3ccc(C(F)(F)F)cc3)cs2)nc1 (stereo unspecified)	nt	i	nt	96.5	i	i
COc1ccc(OC)c(-c2csc(NC(=O)COC(=O)c3ccc(NC(=O)CC#N)cc3)n2)c1	nt	i	42	i	i	i
CN=c1scc(-c2cccs2)n1/N=C/c1ccc(O)c(O)c1O	i	i	105.7	i	i	i
CC(=O)[C@H]1CC[C@@H](c2ccccc2)N(S(=O)(=O)c2ccc(C)cc2)C1	nt	i	nt	nt	nt	nt
O=C(NC1CCCC1)C1C(c2ccc(C(F)(F)F)cc2)=Nc2ccccc2N1C(=O)c1cccc2ccccc12 (stereo unspecified)	nt	i	nt	nt	nt	nt
CC(C)N1CCC1(C)C(=O)Nc1ccc2cn[nH]c2c1 (stereo unspecified)	nt	i	nt	i	i	i
CCOc1ccc(S(N)(=O)=O)cc1-c1nc2c(C(C)(C)C)nn(C)c2c(=O)[nH]1	i	i	i	i	i	i
C[N+](C)(CCOc1ccccc1)Cc1ccccc1	i	i	i	i	i	i
CCOC(=O)N(C)c1c(CC)nc2c(OCc3ccccc3C)cccn12	nt	i	nt	i	i	i
CCOC1=C2CN(S(=O)(=O)c3ccc(C)cc3)C(c3cccc(Cl)c3)CC2N(S(=O)(=O)c2ccc(Cl)cc2)C(c2ccccc2)C1 (stereo unspecified)	nt	i	nt	nt	nt	nt
Cc1cccc(N(Cc2ccccc2)C(=O)CCl)c1	i	i	i	59	-107	96
C=CCNc1nc(NCc2ccc(NC(C)=O)cc2)c2sc(-c3ccccc3)cc2n1	nt	i	nt	i	-60.5	i
CCOC(=O)c1c(N2C(=O)C=CC2=O)sc(C)c1C	61	47	i	105	i	i
CCOC(=O)C1CCN(C(=O)c2[nH]c(C(F)(F)F)nc2-c2ccccc2)CC1	nt	i	nt	i	i	i
SMILES	MITF TRPM1 inh	HIF-2a block	B2AR ag	Peg3 promoter	KKLEB tox	CF NFkB block
O=C(NC1(Cc2ccccc2)CCN(Cc2ccc(-c3ccccc3)cc2)C1=O)c1ccccc1 (stereo unspecified)	i	i	i	85.2	i	i
CCOC(=O)COc1ccc(S(=O)(=O)N2CCN(C(=O)OCC)CC2)cc1	i	i	i	i	i	i
C[C@H](NC(=O)c1ncn2c1c(=O)[nH]c1ccc(Br)cc12)c1ccccc1	nt	i	nt	100	i	i
O=[N+]([O-])c1cc([N+](=O)[O-])c2c(=Nc3ccccc3)n(-c3ccccc3)n(O)c2c1	61.1	i	i	i	i	i
c1ccc2c(c1)C1=NCCN1c1ccccc1-2	nt	i	nt	104	i	i
O=C(NC(c1ccc(Cl)cc1)c1ccccn1)C1CCN(CCOc2ccc(Cl)cc2Cl)CC1 (stereo unspecified)	nt	i	nt	100	i	i
Cn1cc(C(=O)N/N=C/c2c(O)ccc3ccccc23)ccc1=O	69	i	i	i	i	i
c1ccc2sc(SCSc3nc4ccccc4s3)nc2c1	i	i	i	i	i	i

Screening results (PubChem BioAssay)
